# Measured values from PubChem BioAssay AID1274 (Emory University Molecular Libraries Screening Center, 2008).
# In all, about 220,000 compounds went through this assay and about 1,100 (0.5%) were called active. This excerpt belongs to a sample that is enriched for actives. Unmarked numbers belong to inactive results.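 Rule for the calls: active = inhibition above about 30% (limit read from the data); inactive = the rest.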
# Target: Neutrophil cytosol factor 1 (Homo sapiens) (UniProt P14598)
# Assay: blockers of p47phox binding to p22phox – biochemical, uHTS, NADPH oxidase regulatory subunit, primary screen (AID 1274);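 note: 0% = p47phox with labelled peptide and 100% = labelled peptide alone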
# Conditions: p47phox/p22phox peptide binding, fluorescence polarization, 2 h; at 24.7 µM; active compounds read high
# Neutrophil cytosol factor 1 (Homo sapiens), sequence (P14598 whole entry, looked up): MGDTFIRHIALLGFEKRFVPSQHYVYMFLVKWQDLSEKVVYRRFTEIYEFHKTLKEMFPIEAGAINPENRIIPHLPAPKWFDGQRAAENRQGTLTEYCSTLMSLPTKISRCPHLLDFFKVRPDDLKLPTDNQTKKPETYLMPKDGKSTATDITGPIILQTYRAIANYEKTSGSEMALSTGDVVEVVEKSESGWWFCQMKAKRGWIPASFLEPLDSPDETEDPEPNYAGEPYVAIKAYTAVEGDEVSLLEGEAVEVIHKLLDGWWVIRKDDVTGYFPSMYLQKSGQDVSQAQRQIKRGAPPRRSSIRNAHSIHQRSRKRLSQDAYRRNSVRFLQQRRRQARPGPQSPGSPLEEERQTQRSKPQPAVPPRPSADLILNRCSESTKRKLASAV
row,Compound,inhibition
1,c1csc(-c2nnc(COc3ncnc4sccc34)o2)c1,-9.61%
2,Cc1noc(C)c1-c1nc(CSc2ccc(Cl)cc2)no1,-18.6%
3,COc1ccccc1C1/C(=C(/O)c2ccc(OC(C)C)cc2)C(=O)C(=O)N1c1cc(C)on1 (stereo not drawn),54.4% (active)
4,CC1Cc2ccccc2N1C(=O)CSc1nc2ccccc2o1 (stereo not drawn),-13.1%
5,Cc1ccc(-c2nn(-c3cccc(F)c3)cc2CNCCc2ccncc2)o1,-21.2%
6,Cc1cc(=O)[nH]c(SCC(=O)N2c3ccccc3CC2C)n1 (stereo not drawn),42.8% (active)
7,Cc1cccc(C)c1NC(=O)C1(N(C(=O)c2ccccn2)c2ccc(O)cc2)CCCCC1,-4.76%
8,COc1ccc(N2CC(C)Cn3c2nc2c3c(=O)n(Cc3ccccc3F)c(=O)n2C)c(OC)c1 (stereo not drawn),58.5% (active)
9,Cc1cc(C)n2nc(SCC(N)=O)nc2n1,-2.75%
10,CCC1(C)Cc2c(sc3nc(SC)[nH]c(=O)c23)CO1 (stereo not drawn),-0.95%
11,Cc1cc(C)cc(OCC(=O)Nc2ccc(S(=O)(=O)Nc3ccccn3)cc2)c1,-4.16%
12,O=[N+]([O-])c1ccc2c(c1)C(O)n1nc(-c3ccccc3)nc1S2 (stereo not drawn),-0.84%
13,CCNC(=O)CN(c1ccc(C)cc1)S(=O)(=O)c1ccc(SC)cc1,-7.61%
14,CCN(CC)N=Nc1cccc(NC(C)=O)c1,2.47%
15,O=S(=O)(NN=C1CCCCCCC1)c1ccc(Br)cc1,-8.52%
16,CC(C)NC(=S)N1CCN(C(c2ccccc2)c2ccccc2)CC1,-3.69%
17,Oc1c(CN2CCN(c3ccc(F)cc3)CC2)cc(Cl)c2cccnc12,11.9%
18,Cc1nc(C)c(-c2csc(NCCc3ccccc3)n2)s1,-1.49%
19,CCNC(=S)N1CCC(c2nc3cc(C)c(C)cc3[nH]2)CC1,-2.83%
20,Cc1ccc(OCC(=O)Nc2ccc(S(=O)(=O)Nc3ccccn3)cc2)cc1,5.31%
21,Cc1nc2nc(SCC(=O)NCc3ccco3)nn2c(C)c1Cc1ccccc1,39.5% (active)
22,CSCCNCc1cn(-c2ccc(F)cc2F)nc1-c1ccccc1C,30.6% (active)
23,CCOc1cc(NC(=S)NCCCOC)c(OCC)cc1NC(=O)c1ccco1,-10.9%
24,CC(C)CCN1NC2(CCC(C)CC2)NC1=S (stereo not drawn),-4.38%

row,Compound,inhibition
1,CCOC(=O)C1CCN(C(=O)c2oc3ccc(S(=O)(=O)N4CCCCCC4)cc3c2C)CC1,-9.11%
2,Cc1ccc(S(=O)(=O)NNC(=S)NC(C)(C)C)cc1,-8.25%
3,Cc1nc2c(-c3ccc(F)cc3)c(C)nn2c(C)c1CCC(=O)N1CCN(c2ccccn2)CC1,-1.7%
4,COC(=O)c1sc(NC(=S)NC(=O)c2ccc(C)cc2)nc1C,-24.1%
5,CC(=O)OCc1cc(=O)n(C)c(=O)n1C,38.7% (active)
6,Oc1ccc(N=Nc2nccs2)c(O)c1,-48.9%
7,Oc1oc(-c2ccccc2Br)nc1/C=N/c1ccccn1,-6.08%
8,COc1cc(N2CCCC2)c(OC)cc1/C=C(/C#N)c1cccc(Br)c1,41.6% (active)
9,CC(=O)Nc1cccc(Oc2cc(C#N)c(C#N)cc2N2CCOCC2)c1,-5.37%
10,Cc1cc(-c2nc(C)c(-c3nnc(SCC(=O)Nc4ccccc4)n3C)s2)no1,-5.21%
11,Cc1nnc(NC(=O)CSc2nccn2-c2cccc(C)c2C)s1,-2.14%
12,Oc1ccc2ccccc2c1C=Nc1ccccc1,-17.1%
13,COc1ccc(-c2noc(-c3cccc(OC)c3OC)n2)cc1OC,-9.37%
14,COC(C[C@@H](O)[C@H](C)[C@H](O)COCc1ccccc1)OC,-7.85%
15,CCCSc1ncccc1C(=O)O,-1.29%
16,CC(C)Oc1ccc(C(=O)Nc2cc(=O)n(C)c(=O)n2C)cc1,-14%
17,CC(Oc1ccc(-c2ccccc2)c(F)c1)c1ccn(S(=O)(=O)c2cccc3ccccc23)n1 (stereo not drawn),30.5% (active)
18,N#C/C(=C/c1ccc(-c2ccccc2[N+](=O)[O-])o1)C(=O)NCCN1CCCCC1,2.84%
19,O=c1[nH]c2cccnc2n1-c1ccc([N+](=O)[O-])cc1,3.76%
20,COC(=O)Cc1c(O)ccn(Cc2cccc(C(F)(F)F)c2)c1=O,-10.6%
21,Cc1ccc2cc(CN(c3ccc(C)c(C)c3)S(C)(=O)=O)c(=O)[nH]c2c1,-7.6%
22,COc1cc(C(=O)NCc2ccc3c(c2)cc(C)n3C)cc(OC)c1OC,1.37%
23,Cc1cc(C)n2nc(SCC(=O)NC(=O)NCc3ccco3)nc2n1,65.5% (active)
24,O=C(Nc1ccccc1)O/N=C1/CCCc2occc21,-10.7%
